Source: PubChem (Columbia University Molecular Screening Center)
NFkB transloc inh – blocks IL-1B driven NFkB nuclear translocation in HUVEC cells. inhibition, % at 2 µM. HUVEC IL-1B NFkB p65 nuclear translocation imaging. actives 0.43% (n = 94,000). AID 796;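 active = inhibition above about 30% together with a positive call from visual inspection of the well image, limit read from the data; inconclusive = inhibition above a set limit but visual check negative; inactive = inhibition not above a set limit, visual check negative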;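 also: nuclear over cytoplasmic p65 intensity ratio measured by imaging; 0% = IL-1B stimulated DMSO wells and 100% = unstimulated DMSO wells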
IL1B cytotox – HUVEC cytotoxicity counter-screen, IL-1B stimulated. HUVEC cell count loss, Hoechst imaging. cell count reduction, % at 2 µM. actives 0.41% (n = 94,000);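 active = cell count reduction more than 3 SD above the screen-wide mean, cut at about 70% in these data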;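 also: normalized per plate to untreated control cells as the no-loss baseline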
TNFa cytotox – HUVEC cytotoxicity counter-screen, TNF alpha stimulated; HUVEC TNFalpha-stimulated, Hoechst cell count, imaging; cell count reduction, % at 2 µM; actives 0.17% (n = 93,000); AID 848;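 active = cell count reduction exceeding the screen mean by over 5 SD, scaled to untreated wells per plate, cut at about 78% in these data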;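 also: cells counted after 24 h of TNF alpha exposure following the 1 h pretreatment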
VCAM1 TNFa inh – reduces TNF alpha induced VCAM1 expression in HUVEC; actives 0.48% (n = 95,000); HUVEC TNFa-induced VCAM-1 immunofluorescence, high-content imaging; inhibition, % at 2 µM; AID 802;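 active = inhibition above the batch mean plus 3 SD, with images confirmed as a hit by eye, cut at about 37% in these data; inconclusive = inhibition above that limit but hit not confirmed in images; inactive = inhibition not above that limit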;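 also: 0% = TNF-stimulated DMSO wells and 100% = unstimulated control wells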
E-sel TNF inh – TNF alpha driven E-selectin expression inhibition. inhibition, % at 2 µM. AID 1246. HUVEC TNFa-induced E-selectin immunofluorescence, high content. actives 0.71% (n = 120,000);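 active = inhibition above the batch mean plus 3 SD, and confirmed as a hit on visual image review, cut at about 43% in these data; inconclusive = passes the inhibition cutoff but fails visual image review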;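 also: 0% = TNF-stimulated DMSO wells and 100% = unstimulated control wells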
IL1B NFkB pot – enhances IL-1B driven NFkB nuclear translocation; HUVEC IL-1B NFkB p65 nuclear translocation imaging; activation, % at 2 µM; actives 0.3% (n = 94,000);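 active = activation above 40%, about the mean plus 3 SD, also judged a hit on visual image review; inconclusive = activation above 40% but not a hit on visual review; inactive = activation not above 40% and no visual hit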;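 also: percent activation is computed from the nuclear over cytoplasmic p65 intensity ratio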
Active calls of the source: *; u = inconclusive; x = no result given. The list is not random: actives were taken first. Their share in the collection is about 1.6%.

SMILES	NFkB transloc inh	IL1B cytotox	TNFa cytotox	VCAM1 TNFa inh	E-sel TNF inh	IL1B NFkB pot
Cc1[nH]nc2c1C1(CCN(C(=O)c3ccccc3)CC1)C(C#N)=C(N)O2	-23.6	-6.1	-10.6	10.0	-9.7	23.6
Cc1cccc(Cn2ccc(NC(=O)c3ccc4c(c3)OCO4)n2)c1	x	x	x	x	13.9	x
CC1CCN(c2nc3ccccc3nc2C(C#N)C(=O)OC2CCCCC2)CC1 (centres undefined)	96.9*	92.5*	5.7	-11.0	-9.3	-96.9
Cc1ccc(CN2CCC(c3nc4ccc(Cl)cc4[nH]3)CC2)cc1	34.2*	0.4	-0.4	-6.3	x	-34.2
OCCCc1nc2n(n1)C(c1cccs1)C=C(c1ccc(Br)cc1)N2 (centres undefined)	2.6	-3.3	-7.9	-16.3	-4.6	-2.6
CCOC(=O)CS(=O)(=O)c1nc(-c2ccccc2)cc(C(F)(F)F)n1	9.1	7.5	6.2	48.5	67.1*	-9.1
c1ccc(-c2ccnc3nc(N4CCN(c5ccccc5)CC4)nn23)cc1	1.1	-11.4	-14.3	0.6	9.2	-1.1
CCOC(=O)c1c(NC(=O)COC(=O)c2c(C)noc2C)sc2c1CCC2	9.1	3.2	1.4	-9.4	11.1	-9.1
CC(C)N1CCN(Cc2ccc3c(c2)Cc2ccccc2-3)CC1CCO (centres undefined)	x	x	x	x	-30.0	x
CC(OC(=O)c1ccncc1)C(=O)Nc1ccc([N+](=O)[O-])cc1Cl (centres undefined)	x	x	x	x	-45.2	x
CCN(CC)c1ccc2cc(C=O)c(=O)oc2c1	-71.9	-7.0	-1.1	7.7	x	71.9*
CC1=NNC(=O)/C1=C\c1cn(-c2ccccc2)nc1-c1ccc(Cl)cc1	70.6*	25.0	84.2*	99.2*	17.0	-70.6
CCC(C)Nc1nc(OC(C(F)(F)F)C(F)(F)F)nc(OC(C(F)(F)F)C(F)(F)F)n1 (centres undefined)	7.4	26.7	-5.0	-2.4	43.5*	-7.4
COC(=O)c1oc2ccc(Br)cc2c1NC(=O)CCCN1C(=O)c2ccccc2C1=O	x	x	x	x	6.4	x
CC(=O)NC(=S)Nc1ccccc1C(=O)Nc1ccccc1	x	x	x	x	9.6	x
COCCN(C(=O)CCC(=O)Nc1ccccn1)C(C(=O)NC1CCCC1)c1ccc(OC)cc1 (centres undefined)	-23.1	-6.8	-3.0	3.4	100.0*	23.1
Cc1ccc(C)c(NC(=S)NC(NC(=O)Cc2cccc3ccccc23)C(Cl)(Cl)Cl)c1 (centres undefined)	-0.1	13.6	x	67.2*	-19.6	0.1
CCC1Sc2ccccc2N(CC(=O)NCc2ccc3c(c2)OCO3)C1=O (centres undefined)	x	x	x	x	95.3*	x
S=c1[nH]nc(-c2ccc3c(c2)OCO3)n1-c1ccccc1	x	x	x	x	-5.4	x
CCOC(=O)c1ccc(NC(=O)CCc2nc(-c3cccc(C)c3)no2)cc1	99.0*	87.1*	-16.8	-12.0	-13.1	-99.0
O=C(Nc1ccc2oc(-c3cccnc3)nc2c1)c1ccc(Br)o1	-26.4	-1.4	-30.1	0.7	-4.9	26.4
COc1ccc(C(C)=O)cc1CSc1nc2cc(Cl)ccc2o1	8.7	88.1*	-13.0	7.4	3.0	-8.7
CNC(=O)CN(c1ccc(OC)cc1)S(=O)(=O)c1ccc(F)cc1	9.2	12.1	-5.7	92.9*	-2.6	-9.2
CCCCC(=O)NC(=S)Nc1ccccc1C(=O)Nc1ccccc1	4.4	11.3	89.9*	93.4*	x	-4.4
COC(=O)c1ccc2nc(C)c(C)nc2c1	-1.5	3.8	31.3	20.1	11.0	1.5
SMILES	NFkB transloc inh	IL1B cytotox	TNFa cytotox	VCAM1 TNFa inh	E-sel TNF inh	IL1B NFkB pot
O=C(COC(=O)c1cccc(Cl)c1)Nc1cc(Cl)ccc1Oc1ccccc1	x	x	x	x	3.7	x
O=C(CC1SC(=O)N(c2ccccc2)C1=O)Nc1ccccc1 (centres undefined)	-4.7	8.6	-19.3	11.1	13.7	4.7
CCOC(=O)C(C)Oc1cccc2c(=O)n(CC(=O)Nc3cccc(OC)c3)ccc12 (centres undefined)	-15.2	1.7	-14.0	5.4	66.7*	15.2
COc1ccc(NC(=O)COC(=O)c2c3c(nc4ccccc24)CCCC3)cc1Cl	-6.0	-8.7	-6.0	-28.9	-0.3	6.0
COC(=O)c1cc2sccc2n1CC(=O)N1CCCc2ccccc21	-19.6	10.8	-11.1	12.3	x	19.6
CCOc1ccc(C2=Nn3c(nnc3-c3ccccc3OC)SC2)cc1	5.2	10.5	70.3	98.9*	29.2	-5.2
Cc1nnc(NC(=O)C2CCCCC2)s1	x	x	x	x	-37.3	x
CC(C)(C)c1nc2ccccc2[nH]1	-48.0	-9.3	-6.1	8.9	-47.5	48.0*
COc1ccc(OC)c(C2C3=C(CCCC3=O)NC3=C2C(=O)CCC3)c1	-2.0	-8.9	5.7	-6.8	12.4	2.0
CC(=O)NC(Cc1ccc(C)cc1)C(=O)NC1CCN(C(=O)c2cnccn2)CC1 (centres undefined)	-43.1	-16.7	1.7	-1.9	-20.3	43.1*
CC(=O)C1=C(C)Nc2ncnn2C1c1ccccc1Cl (centres undefined)	-17.1	-2.0	0.8	-12.6	-27.0	17.1
CCCc1nnc(SCC(=O)O)n1/N=C/c1ccc2c(c1)OCO2	7.5	20.0	49.3	48.4*	-5.6	-7.5
CCc1ccc(NC(=S)N(Cc2cccc(Br)c2)CC2CCC(C(=O)O)CC2)cc1 (centres undefined)	x	x	x	x	12.7	x
Cc1cc(C)n(C(=O)CNC(=O)CCc2ccccc2)n1	-32.4	-22.8	-31.8	15.4	99.0*	32.4
CCOC(=O)N1CCC(NC(=O)CN2C(=O)CSc3ncccc32)CC1	x	x	x	x	5.1	x
COC(=O)CSc1nnc(CNC(=O)c2ccccc2OC)n1C	4.5	-6.0	51.3	2.1	-8.4	-4.5
COc1cccc(/C=C/C(=O)OCC(=O)N2c3ccccc3NC(=O)C2(C)C)c1	x	x	x	x	0.7	x
CCn1cc(C(=O)NCc2ccco2)c(=O)c2cc(S(=O)(=O)N3CCc4ccccc4C3)ccc21	-11.3	-4.2	-13.1	-2.8	100.0*	11.3
COc1ccc2c(c1)[nH]c(=O)c1sc3ccccc3c12	x	x	-5.7	3.2	-60.2	x
CCc1ccc(N2CC(C(=O)NCc3ccco3)CC2=O)cc1 (centres undefined)	-22.8	-14.4	-16.4	-1.2	-5.7	22.8
COc1ccc(-c2cc(C(F)(F)F)nc(S(C)(=O)=O)n2)cc1	13.0	-1.0	-24.0	11.8	-60.5	-13.0
CSc1nc2nccc(-c3ccc(Oc4ccccc4)cc3)n2n1	-10.5	-10.7	-42.3	85.8*	1.1	10.5
CC(C)NC(=O)/C(=C/c1cn(-c2ccccc2)nc1-c1cccc([N+](=O)[O-])c1)NC(=O)c1ccccc1	x	x	x	x	0.9	x
COC(=O)c1c[nH]n2c(=O)c(Cl)c(C)nc12	x	x	x	x	-16.6	x
COCCn1c(SCC(=O)c2ccc3c(c2)OCCO3)nnc1C(C)C	-17.6	0.0	-6.2	14.4	-10.5	17.6
SMILES	NFkB transloc inh	IL1B cytotox	TNFa cytotox	VCAM1 TNFa inh	E-sel TNF inh	IL1B NFkB pot
Cn1c(SCC(=O)N/N=C/C=C/c2ccco2)nc2ccccc21	x	x	x	x	-4.3	x
COCCn1c(SCC(=O)c2ccc(Cl)cc2)nnc1C(C)C	-4.8	31.9	-13.1	-1.3	70.9*	4.8
C/C(=N\O)c1ccc(N2C(=O)C3CC=C(Cl)CC3C2=O)cc1 (centres undefined)	4.8	92.1*	-27.5	-14.7	-1.0	-4.8
Cc1cc(C)nc(SCC(=O)NC2=NC(=O)C(C)S2)n1 (centres undefined)	-18.8	78.5*	-1.5	15.2	11.0	18.8
O=[N+]([O-])c1ccccc1/C=C/C=N/Nc1ccc(S(=O)(=O)Nc2ccc(Cl)cc2)cc1[N+](=O)[O-]	x	x	x	x	-47.1	x
Cc1[nH]nc2c1C1(CCC(c3ccccc3)CC1)C(C#N)=C(N)O2 (centres undefined)	-7.1	85.9*	-12.6	11.9	20.4	7.1
Cc1ccc(Cl)cc1NC1=C/C(=N\S(=O)(=O)c2cccs2)c2ccccc2C1=O	-41.0	2.6	27.7	90.6*	28.9	41.0*
N#CC(C(=O)OC1CCCCC1)c1nc2ccccc2nc1N1CCCCC1 (centres undefined)	-12.2	-109.5	-26.1	-1.5	5.2	12.2
COc1ccc(CCN(C)c2ccc(S(=O)(=O)N3CCCC3)cc2[N+](=O)[O-])cc1OC	x	x	x	x	58.0	x
